Records with an inconclusive call do not appear. The source holds several records for some structures; these can differ, active in one and inactive in another. Calls of active or inactive are those of the source. How the source made its calls: active means hit-call score of the fitted dose curve at least 0.9, where 1 is the maximum; inconclusive means response in the unintended direction; inactive means score below 0.9.
Experiments:
[1] = target: bovine Estrogen Receptor (ER), ESR1 (gene 407238) (UniProt P49884); assay: NVS_NR_bER: NovaScreen (NVS) Nuclear Receptor Binding Assay for bovine Estrogen Receptor (ER) (AID 2283345);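 further: actives lower the bound radioligand count which means they displace the ER ligand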
Sequence of bovine Estrogen Receptor (ER), ESR1 (gene 407238) (P49884 whole entry, looked up): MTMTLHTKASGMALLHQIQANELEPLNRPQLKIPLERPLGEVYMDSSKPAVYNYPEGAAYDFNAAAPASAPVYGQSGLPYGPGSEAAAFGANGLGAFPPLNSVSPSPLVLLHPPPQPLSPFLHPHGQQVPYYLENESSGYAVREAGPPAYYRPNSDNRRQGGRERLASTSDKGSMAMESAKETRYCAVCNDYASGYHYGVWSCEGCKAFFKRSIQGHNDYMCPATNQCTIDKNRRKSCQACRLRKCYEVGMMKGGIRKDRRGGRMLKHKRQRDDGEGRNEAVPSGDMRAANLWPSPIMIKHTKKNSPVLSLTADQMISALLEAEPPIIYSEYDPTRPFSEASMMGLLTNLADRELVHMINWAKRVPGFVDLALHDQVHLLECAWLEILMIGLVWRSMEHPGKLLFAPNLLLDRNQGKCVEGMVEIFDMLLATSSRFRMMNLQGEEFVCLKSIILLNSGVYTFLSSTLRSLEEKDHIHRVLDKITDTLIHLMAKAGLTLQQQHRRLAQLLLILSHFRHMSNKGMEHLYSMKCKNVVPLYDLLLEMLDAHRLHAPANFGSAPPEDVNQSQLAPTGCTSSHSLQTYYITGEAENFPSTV
Procedure, shortened: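 Bovine uterine membranes; tritiated or iodinated radioligand; competitive displacement; 18 h; scintillation read; DMSO negative control; 25 uM duplicates, then concentration series for actives.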

[2] = target: Estrogen receptor (Homo sapiens) (UniProt P03372); assay: NVS_NR_hER: NovaScreen (NVS) Nuclear Receptor Binding Assay for human Estrogen Receptor (ER) (AID 2283348)
Sequence of Estrogen receptor (Homo sapiens) (P03372 whole entry, looked up, the tested form may be a part): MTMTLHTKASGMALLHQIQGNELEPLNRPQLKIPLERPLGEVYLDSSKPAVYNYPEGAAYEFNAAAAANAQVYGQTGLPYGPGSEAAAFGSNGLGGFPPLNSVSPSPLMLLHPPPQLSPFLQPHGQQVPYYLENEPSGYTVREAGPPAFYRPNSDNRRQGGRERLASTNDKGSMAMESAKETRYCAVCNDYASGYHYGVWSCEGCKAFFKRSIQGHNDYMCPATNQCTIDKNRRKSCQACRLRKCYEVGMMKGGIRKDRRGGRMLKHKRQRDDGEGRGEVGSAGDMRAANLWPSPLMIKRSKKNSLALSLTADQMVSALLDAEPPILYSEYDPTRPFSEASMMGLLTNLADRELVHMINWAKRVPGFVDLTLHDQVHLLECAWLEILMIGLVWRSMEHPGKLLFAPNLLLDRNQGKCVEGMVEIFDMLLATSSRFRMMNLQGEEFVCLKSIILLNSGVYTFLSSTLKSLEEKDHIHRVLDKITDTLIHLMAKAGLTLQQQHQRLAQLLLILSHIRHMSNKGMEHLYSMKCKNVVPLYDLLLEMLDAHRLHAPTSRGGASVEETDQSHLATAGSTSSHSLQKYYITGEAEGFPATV
Procedure, shortened: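 Scintillation signal from bound radioligand was measured 18 hours after chemical addition to cell-free MCF7 protein extracts, with DMSO as baseline. Activity was scored as signal loss; compounds ran first at 25 uM in duplicate.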

[3] = target: Estrogen receptor (Homo sapiens) (UniProt P03372); assay: OT_ER_ERaERa_1440: Odyssey Thera (OT) 24-hour HEK293T Protein-Complementation Assay for Estrogen Receptor-alpha/-alpha Homodimer (AID 2283349);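 further: hits raise fluorescence above DMSO for agonists and antagonists alike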
Procedure, shortened: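 Protein-fragment complementation between two human ERα ligand-binding domains (aa 310-547) in stably transfected HEK293T cells was monitored after 24 h treatment, using fluorescence intensity relative to vehicle controls.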

[4] = target: T1, Estrogen receptor (Homo sapiens) + Estrogen receptor beta (Homo sapiens) (UniProt P03372+Q92731); assay: OT_ER_ERaERb_0480: Odyssey Thera (OT) 8-hour HEK293T Protein-Complementation Assay for Estrogen Receptor-alpha/-beta Heterodimer (AID 2283352)
T1 sequence (P03372 whole entry, looked up, the tested form may be a part): as above
T1 sequence (Q92731 whole entry, looked up, the tested form may be a part): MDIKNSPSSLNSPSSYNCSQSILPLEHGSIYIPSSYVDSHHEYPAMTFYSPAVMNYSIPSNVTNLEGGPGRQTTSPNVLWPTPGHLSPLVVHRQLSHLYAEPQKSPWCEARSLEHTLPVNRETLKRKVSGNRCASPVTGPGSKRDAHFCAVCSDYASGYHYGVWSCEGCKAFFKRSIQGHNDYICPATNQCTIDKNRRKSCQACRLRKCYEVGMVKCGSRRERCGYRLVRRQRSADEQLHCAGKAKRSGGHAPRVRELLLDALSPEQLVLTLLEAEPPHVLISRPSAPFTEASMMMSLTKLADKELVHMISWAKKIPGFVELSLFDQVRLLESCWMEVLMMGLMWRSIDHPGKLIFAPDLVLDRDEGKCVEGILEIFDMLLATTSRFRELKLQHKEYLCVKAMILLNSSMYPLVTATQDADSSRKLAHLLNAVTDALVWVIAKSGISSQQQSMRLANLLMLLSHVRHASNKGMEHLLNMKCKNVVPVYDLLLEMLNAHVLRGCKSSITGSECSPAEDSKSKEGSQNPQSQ
Procedure, shortened: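 Increase in mean fluorescence intensity, measured by laser scanning plate cytometry, reported ER-alpha/ER-beta LBD complementation in HEK293T cells after 8 h chemical exposure. DMSO served as baseline; basal signal is low, punctate and cytoplasmic.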

[5] = target: T1, Estrogen receptor (Homo sapiens) + Estrogen receptor beta (Homo sapiens); assay: OT_ER_ERaERb_1440: Odyssey Thera (OT) 24-hour HEK293T Protein-Complementation Assay for Estrogen Receptor-alpha/-beta Homodimer (AID 2283356);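 further: heteromer of ER alpha and ER beta binding domains; hits raise reporter fluorescence and both agonists and antagonists give an increase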
Procedure, shortened: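 Heterodimerisation of ERα (aa 310-547) and ERβ (aa 263-489) ligand binding domains was tracked as fluorescence gain in stably transfected HEK293T cells following 24 h dosing, normalised to DMSO controls.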

[6] = target: Estrogen receptor beta (Homo sapiens) (UniProt Q92731); assay: OT_ER_ERbERb_0480: Odyssey Thera (OT) 8-hour HEK293T Protein-Complementation Assay for Estrogen Receptor-beta/-beta Homodimer (AID 2283357);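 further: active means signal gain over DMSO baseline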
Sequence of Estrogen receptor beta (Homo sapiens) (Q92731 whole entry, looked up, the tested form may be a part): as above
Procedure, shortened: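 Cells (HEK293T, stable ER-beta LBD PCA pair) are treated 8 hours, fixed and Draq5-stained; signal is fluorescence intensity increase relative to vehicle, fitted in the gain direction.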

[7] = target: rat Mineralocorticoid Receptor (MR), Nr3c2 (gene 25672) (UniProt P22199); assay: NVS_NR_rMR: NovaScreen (NVS) Nuclear Receptor Binding Assay for rat Mineralocorticoid Receptor (MR) (AID 2283355)
Sequence of rat Mineralocorticoid Receptor (MR), Nr3c2 (gene 25672) (P22199 whole entry, looked up): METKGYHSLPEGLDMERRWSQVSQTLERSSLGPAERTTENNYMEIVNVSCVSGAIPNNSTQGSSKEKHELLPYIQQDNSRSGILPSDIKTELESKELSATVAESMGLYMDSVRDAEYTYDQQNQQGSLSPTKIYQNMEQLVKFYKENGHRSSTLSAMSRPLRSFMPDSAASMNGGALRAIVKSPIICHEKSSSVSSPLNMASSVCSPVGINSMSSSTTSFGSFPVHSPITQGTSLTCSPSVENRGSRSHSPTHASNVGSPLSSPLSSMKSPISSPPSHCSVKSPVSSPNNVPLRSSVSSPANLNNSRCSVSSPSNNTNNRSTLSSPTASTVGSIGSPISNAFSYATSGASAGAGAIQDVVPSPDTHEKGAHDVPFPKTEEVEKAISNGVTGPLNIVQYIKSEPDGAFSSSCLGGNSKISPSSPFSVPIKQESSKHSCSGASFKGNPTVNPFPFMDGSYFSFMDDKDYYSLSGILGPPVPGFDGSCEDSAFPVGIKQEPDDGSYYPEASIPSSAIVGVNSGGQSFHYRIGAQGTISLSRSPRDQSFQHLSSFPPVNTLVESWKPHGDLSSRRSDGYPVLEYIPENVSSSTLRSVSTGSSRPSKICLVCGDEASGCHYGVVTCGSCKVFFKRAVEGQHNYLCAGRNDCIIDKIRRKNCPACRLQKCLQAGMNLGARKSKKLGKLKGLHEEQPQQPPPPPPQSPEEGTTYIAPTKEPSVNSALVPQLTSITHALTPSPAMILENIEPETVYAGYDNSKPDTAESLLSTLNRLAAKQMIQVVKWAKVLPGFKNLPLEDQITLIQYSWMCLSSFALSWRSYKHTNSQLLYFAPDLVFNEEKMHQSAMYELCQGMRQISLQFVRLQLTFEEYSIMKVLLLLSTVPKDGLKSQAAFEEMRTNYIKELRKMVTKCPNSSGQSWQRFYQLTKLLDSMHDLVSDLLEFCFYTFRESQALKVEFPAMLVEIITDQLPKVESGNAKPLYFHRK
Procedure, shortened: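 Adrenalectomized rat brain supernatant was dosed with test chemical, then radioligand binding was measured by scintillation counting at 24 h. Initial testing ran in duplicate at 25 uM, followed by concentration series for actives.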

[8] = target: Retinoic acid receptor alpha (Homo sapiens) (UniProt P10276); assay: NVS_NR_hRAR_Antagonist: NovaScreen (NVS) Nuclear Receptor Binding Assay for human Retinoic Acid Alpha Receptor Antagonism (RAR) (AID 2283358)
Sequence of Retinoic acid receptor alpha (Homo sapiens) (P10276 whole entry, looked up): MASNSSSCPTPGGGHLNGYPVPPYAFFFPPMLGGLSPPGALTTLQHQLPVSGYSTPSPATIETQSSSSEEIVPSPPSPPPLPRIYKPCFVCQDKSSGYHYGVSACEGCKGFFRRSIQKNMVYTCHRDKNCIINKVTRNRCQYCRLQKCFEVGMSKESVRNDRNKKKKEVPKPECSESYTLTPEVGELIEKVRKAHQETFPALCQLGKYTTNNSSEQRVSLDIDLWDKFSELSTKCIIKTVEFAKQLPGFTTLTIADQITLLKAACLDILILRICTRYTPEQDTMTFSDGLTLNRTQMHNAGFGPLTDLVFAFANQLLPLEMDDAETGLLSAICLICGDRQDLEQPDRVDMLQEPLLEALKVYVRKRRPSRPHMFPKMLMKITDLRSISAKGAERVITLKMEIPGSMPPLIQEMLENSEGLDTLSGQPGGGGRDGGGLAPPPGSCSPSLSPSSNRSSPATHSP
Procedure, shortened: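 TR-FRET, cell-free, antagonist format; 2 h incubation after dosing; DMSO = baseline; signal loss fitted; 25 uM duplicate primary, then conc. series.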

[9] = target: human Peroxisome Proliferator-activated Receptor alpha (PPARa), PPARA (gene 5465) (UniProt Q07869); assay: NVS_NR_hPPARa: NovaScreen (NVS) Nuclear Receptor Binding Assay for human Peroxisome Proliferator-activated Receptor alpha (PPARa) (AID 2283359);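 further: activity means loss of TR-FRET signal versus DMSO baseline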
Sequence of human Peroxisome Proliferator-activated Receptor alpha (PPARa), PPARA (gene 5465) (Q07869 whole entry, looked up): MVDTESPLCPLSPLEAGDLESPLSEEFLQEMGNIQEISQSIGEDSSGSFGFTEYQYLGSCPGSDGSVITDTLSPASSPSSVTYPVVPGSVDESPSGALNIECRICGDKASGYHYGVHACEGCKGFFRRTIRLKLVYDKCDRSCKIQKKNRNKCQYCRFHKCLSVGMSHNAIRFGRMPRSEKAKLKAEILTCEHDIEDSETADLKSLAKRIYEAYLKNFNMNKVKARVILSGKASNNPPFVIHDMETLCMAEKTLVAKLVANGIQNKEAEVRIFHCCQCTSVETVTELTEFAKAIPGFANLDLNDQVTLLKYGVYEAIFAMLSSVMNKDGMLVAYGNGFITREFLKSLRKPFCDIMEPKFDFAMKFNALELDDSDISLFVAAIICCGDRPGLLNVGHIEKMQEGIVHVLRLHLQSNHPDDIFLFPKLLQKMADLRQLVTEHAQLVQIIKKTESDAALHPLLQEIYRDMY
Procedure, shortened: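 Chemicals were first screened in duplicate at 25 uM, and active ones were retested across concentration series. Binding was monitored by TR-FRET one hour after dosing, with decreased signal against DMSO counted as activity.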

Q: How did the AC50 [1] turn out when CCC(=O)Oc1ccc(/C(CC)=C(\CC)c2ccc(OC(=O)CC)cc2)cc1 was run?
A: 5.21 nM (active)

Q: And the AC50 [2]?
A: 0.00229 µM (active)

Q: How did the outcome [1] turn out when OC1CCCC1 was run?
A: inactive

Q: What about the outcome [2] of the same molecule?
A: inactive

Q: What about the outcome [3] of the same molecule?
A: inactive

Q: And the outcome [4]?
A: inactive

Q: What about the outcome [5] of the same molecule?
A: inactive

Q: Cc1cccc(N(C)C(=S)Oc2ccc3ccccc3c2)c1 was tested. Which outcome [1] did it give?
A: inactive

Q: What about the outcome [2] of the same molecule?
A: inactive

Q: O=S1(=O)OC(c2ccc(O)cc2)(c2ccc(O)cc2)c2ccccc21 was tested. Which outcome [1] did it give?
A: inactive

Q: And the AC50 [2]?
A: 13.2 µM (active)

Q: And the outcome [3]?
A: inactive

Q: What about the outcome [4] of the same molecule?
A: inactive

Q: And the outcome [5]?
A: inactive

Q: And the outcome [6]?
A: inactive

Q: Which outcome [1] does the source give for S=C(NC1CCCCC1)NC1CCCCC1 here?
A: inactive

Q: What about the outcome [2] of the same molecule?
A: inactive

Q: What does the source list for CCOC(=O)N1CCC(=C2c3ccc(Cl)cc3CCc3cccnc32)CC1?
A: outcome [1]: inactive; AC50 [2]: 0.0259 µM (active)

Q: With CC1=Nc2ccc3ccccc3c2C1(C)C as the molecule, how does the outcome [1] read?
A: inactive

Q: Which results are given for Nc1ccc(Oc2ccc(N)c(N)c2)cc1?
A: outcome [1]: inactive; outcome [2]: inactive

Q: Which AC50 [1] does the source give for CC(=O)c1ccc2c(c1)CCCC2 here?
A: 5860 nM (active)

Q: CCC(Cc1ccccc1)(C(=O)c1ccc(N2CCOCC2)cc1)N(C)C (centres undefined) was tested. Which outcome [2] did it give?
A: inactive

Q: With [Cl][In]([Cl])[Cl] as the molecule, how does the outcome [1] read?
A: inactive

Q: What about the AC50 [2] of the same molecule?
A: 25 µM (active)

Q: What about the outcome [2] of the same molecule?
A: inactive

Q: Which outcome [1] does the source give for O=C(c1ccccc1)c1ccc(O)c(O)c1O here?
A: inactive

Q: What about the outcome [2] of the same molecule?
A: inactive

Q: With CCCCCCCOC(=O)CCC as the molecule, how does the outcome [7] read?
A: inactive

Q: Which outcome [7] does the source give for CC(C)(c1cc(Br)c(OCCO)c(Br)c1)c1cc(Br)c(OCCO)c(Br)c1 here?
A: inactive

Q: For CCCCC(CC)CCC(CC(C)C)OS(=O)(=O)O (centres undefined), which outcome [8] is on record?
A: inactive

Q: Which outcome [9] does the source give for Cc1ccc(C(C)(C)C)cc1 here?
A: inactive

Q: CCCCCCCC/C=C\CCCCCCCC(=O)O was tested. Which AC50 [9] did it give?
A: 8.82 µM (active)

Source: PubChem BioAssay (EPA / NIEHS)
